# Laboratory results published in paper PMC5540273 (PLoS ONE, 2017).
# Tested on: EPHA1
# Conditions: concentration: 1 μM, replicates: in singlicate; n = 1
# 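Note: KINOMEscan kinase panel screen.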
row,SMILES,%Inh [%]
1,CC(=O)N1CCN(c2ccc(Nc3nccc(-c4sc(C(C)C)nc4-c4cccc(NS(=O)(=O)c5cccc(Cl)c5)c4)n3)cn2)CC1 [GSK1660437],71
2,CN(C)S(=O)(=O)c1cc(-c2ccc3nccc(-c4cccc(S(N)(=O)=O)c4)c3c2)cnc1N [GSK1669921],10
3,O=C(NC1CCN(c2ccnc(Nc3ccc(F)cc3)n2)C1)c1cc2ccccc2s1 (stereo not shown) [GSK1379716],9
4,Cn1cc(-c2ccc3c(c2)CCN3C(=O)Cc2cccc(Cl)c2)c2c(N)ncnc21 [GSK2606590],11
5,FC(F)(F)c1ccc(/C=C/c2cncnc2Nc2ccc3[nH]c(Cc4ccccc4)nc3c2)cc1 [GW709199],10
6,Cl.c1ccc(-c2ccc3c(Nc4ccc5[nH]ccc5c4)ccnc3c2)nc1 [GW440138],48
7,c1ccc(-c2n[nH]cc2Nc2ccnc3ccccc23)nc1 [GW694077],0
8,CC(C)c1nc(-c2cccc(NS(=O)(=O)c3c(F)cccc3F)c2F)c(-c2ccnc(Nc3ccc(N4CCOCC4)nc3)n2)s1 [GSK2008607],98.9
9,COc1cc(Nc2nccc(N3CCC(NC(=O)c4cc5ccccc5s4)C3)n2)cc(OC)c1OC (stereo not shown) [GSK1379760],3
10,COc1cc(Nc2ncc3c(C)nc(-c4cc5ccccc5[nH]4)n3n2)cc(OC)c1OC [GW869516],41
11,Cn1cc(-c2[nH]c3cc(NC(=O)[C@H](N)C4CCCCC4)cc4c3c2C=NNC4=O)cn1,25
12,COC(=O)Nc1nc2ccc(Oc3ccc(NC(=O)Nc4cc(C(F)(F)F)ccc4F)cc3)cc2n1C.Cl [GW692089],36
13,CCS(=O)(=O)c1ccc(OC)c(Nc2nccc(-c3c(-c4cccc(NC(=O)c5c(F)cccc5F)c4)nn4ncccc34)n2)c1 [GSK326180],23
14,CCn1c(-c2nonc2N)nc2c(C#CC(C)(C)O)nc(OC[C@H](N)c3ccccc3)cc21 [GSK943949],2
15,CC(=O)Nc1nc2cnc(Nc3cc(NC(=O)c4cccc(C5(C#N)CC5)c4Cl)ccc3C)nc2s1,70
16,COc1ccc(CNC(=O)NC2CCN(c3ccnc(Nc4ccc(F)cc4)n3)CC2)cc1 [GSK1379788],7
17,O=C(O)C(F)(F)F.O=C(O)C(F)(F)F.O=c1[nH]ccc2nc(N[C@@H]3CCCNC3)nc(Nc3ccc(S(=O)(=O)N4CCOCC4)cc3)c12 [GSK2177277],25
18,Cc1occc1-c1ncc(OC[C@@H](N)Cc2c[nH]c3ccccc23)cc1-c1ccc2[nH]nc(C)c2c1.O=C(O)C(F)(F)F [GSK682037],0
19,CSc1cccc2c(-c3ccncn3)c(-c3ccc(F)cc3)nn12 [GW514786],18

row,SMILES,%Inh [%]
1,CN1CCN(Cc2cccc(-c3ccc4c(Nc5ccc(Oc6ccccc6)cc5)ccnc4c3)c2)CC1 [GW578342],0
2,COc1cccc(NC(=O)NC2CCN(c3ccnc(Nc4cc(OC)c(OC)c(OC)c4)n3)C2)c1 (stereo not shown) [GSK1379763],6
3,CN1CCN(CCCNc2nccc(-c3c(-c4ccc(F)cc4)nn4cc(C(F)(F)F)ccc34)n2)CC1 [GW621581],42
4,COc1cc(Nc2nccc(N3CCC(NC(=O)Nc4cccc(C(C)=O)c4)C3)n2)cc(OC)c1OC (stereo not shown) [GSK1379753],5
5,Cn1cc(-c2ccc3c(c2)CCN3C(=O)Cc2cccc(F)c2)c2c(N)ncnc21 [GSK2603358],16
6,Clc1ccc(-c2nn3ncccc3c2-c2ccnc(Nc3ccc4c(c3)OCCO4)n2)cc1 [GW829116],0
7,Cl.Cl.NCC(NC(=O)c1cc(-c2ccccc2)c(-c2ccnc3[nH]ccc23)s1)c1ccccc1 (stereo not shown) [GSK1321561],26
8,c1ccc(Oc2ccc(Nc3ccnc4cc(-c5ccc(CNCCN6CCOCC6)o5)ccc34)cc2)nc1 [GW567145],72
9,CC(C)(C)c1ccc2nccc(Nc3cccc(O)c3)c2c1 [GW856795],74
10,COc1ccc(-c2coc3ccc(-c4nnc(SCc5ccc(OC)c(C(F)(F)F)c5)o4)cc23)cc1,0
11,COc1cccc(C2=C(Nc3ccc(Cl)c(C(=O)O)c3)C(=O)NC2=O)c1 [SB-390769],1
12,O=C(Nc1n[nH]c2nc(-c3ccc(O)cc3)ccc12)C1CC1 [SB-710363],0
13,CNC(=O)c1ccccc1Nc1nc(Nc2ccc(N3CCOCC3)cc2)ncc1Cl.Cl [GSK1576028],90.8
14,COc1ccc(Nc2nccc(NCCNC(=O)c3cc4ccccc4s3)n2)cc1 [GSK1379896],0
15,COc1cc(Nc2nccc(-c3c(-c4cccc(NC(=O)c5c(F)cccc5F)c4)nn4ccccc34)n2)cc(OC)c1OC [GSK323521],12
16,Cc1ccc(C(=O)N2CC[C@@H](O)C2)cc1-n1c(C)cc(OCc2ccc(F)cc2F)c(Br)c1=O,78
17,Cc1ccc(S(=O)(=O)Nc2ccc(Nc3nccc(Nc4cccc5[nH]ncc45)n3)cc2)cc1 [GSK581271],66
18,COc1cc2c(cc1OCCN1CCNCC1)ncc1c3ccc(C#N)cc3[nH]c21,3
